# Experimental data from PubChem BioAssay.
# Values joined by “and” are separate entries in the source; they are usually repeats but may differ in a detail not shown here. Equal values may be shown once. Active and inactive are the calls of the source. Unless noted, no stated cut-off is given here; in the data, active means nuclear beta-catenin stimulation mostly above about 4.2% (no sharp cut-off); inactive means mostly below about 10%.
# How the values were obtained:
# [1] = stimulators of nuclear beta-catenin in C2C12, primary screen, imaging, WNT3A-conditioned medium, mouse C2C12, NPC library (AID 1117326); settings: stronger effect = higher value; further: reference of the scale not given here
# [2] = stimulators of insulin release from INS-1E, primary screen, cell-based, 5 mM glucose, NPC library (AID 1117329;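 active means compound raises insulin release from rat beta cells at 5 mM glucose, no numeric limit stated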; further: reference of the scale not given here); settings: rat INS-1E insulin secretion, at 10 µM, stronger effect = higher value
# [3] = glucagon-like peptide 1 release enhancers, primary assay, NCI-H716 cell line, NPC library (AID 1117341;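 active means compound raises GLP1 secretion from the human gut endocrine cells, with no numeric limit stated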; further: reference of the scale not given here); settings: NCI-H716 cells, at 10 µM, stronger effect = higher value
# [4] = sensitizers of A549 cells to miR-34 induction, primary screen, imaging, A549 dox-inducible miR-34, nuclei and caspase counts (AID 1347080;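 active means compounds whose cell count with miR-34 switched on is under 0.7 times the count with it off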); settings: A549 miR-34 inducible, Hoechst nuclei count, 48 h
# [5] = survival rescue of mitochondrial mutant cells in low glucose, primary screen, MELAS cybrids, Rieske KO mouse fibroblasts, CellTiter-Glo (AID 1508586;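 active means mean z-score across replicates of 1.96 or higher in either the MELAS or the Rieske mutant cell line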;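 further: z relative to plate mean and SD of compound and empty wells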)
# [6] = viability rescue of complex I mutant cybrids, primary screen, cell-based, galactose medium, ATP luminescence (AID 1645843;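 active means z-score of at least 1.8 in each of two replicates, scored against plate mean and spread of sample wells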;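 further: positive z means more ATP and so rescue of galactose-driven cybrid death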); settings: complex I mutant cybrid cells, 72 h, stronger effect = higher value
# [7] = biological target: 6-phosphogluconate dehydrogenase, decarboxylating (Homo sapiens) (UniProt P52209); experiment: 6PGD enzyme inhibitors, primary screen, biochemical, human, recombinant enzyme, NADPH absorbance (AID 1159550;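 active means at least 20% inhibition of 6-phosphogluconate dehydrogenase activity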); settings: recombinant 6PGD, NADPH absorbance 341 nm; at 10 µM; stronger effect = higher value
# Sequence of 6-phosphogluconate dehydrogenase, decarboxylating (Homo sapiens) (P52209 whole entry, looked up): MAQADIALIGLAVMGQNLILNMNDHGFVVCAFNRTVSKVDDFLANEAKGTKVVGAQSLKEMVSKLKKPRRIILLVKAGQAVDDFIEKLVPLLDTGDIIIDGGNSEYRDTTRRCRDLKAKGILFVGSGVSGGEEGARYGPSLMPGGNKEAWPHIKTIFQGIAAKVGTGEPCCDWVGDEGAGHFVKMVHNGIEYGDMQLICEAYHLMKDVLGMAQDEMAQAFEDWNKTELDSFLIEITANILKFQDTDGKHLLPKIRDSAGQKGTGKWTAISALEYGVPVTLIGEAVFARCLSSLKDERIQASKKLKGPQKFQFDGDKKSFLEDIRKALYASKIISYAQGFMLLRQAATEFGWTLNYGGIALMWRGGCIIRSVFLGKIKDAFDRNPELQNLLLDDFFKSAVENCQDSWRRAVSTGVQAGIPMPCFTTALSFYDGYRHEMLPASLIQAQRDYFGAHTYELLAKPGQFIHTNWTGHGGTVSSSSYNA
# [8] = biological target: NAD(+) hydrolase SARM1 (Homo sapiens) (UniProt Q6SZW1); experiment: SARM1 TIR NADase inhibitors, cell lysate, NAD-Glo luminescence (AID 1508614;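 active means compound whose remaining NAD level is above about 45 nM, limit read from the data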); settings: SAM-TIR HEK293T lysate NADase, at 1 µM, stronger effect = higher value
# Sequence of NAD(+) hydrolase SARM1 (Homo sapiens) (Q6SZW1 whole entry, looked up): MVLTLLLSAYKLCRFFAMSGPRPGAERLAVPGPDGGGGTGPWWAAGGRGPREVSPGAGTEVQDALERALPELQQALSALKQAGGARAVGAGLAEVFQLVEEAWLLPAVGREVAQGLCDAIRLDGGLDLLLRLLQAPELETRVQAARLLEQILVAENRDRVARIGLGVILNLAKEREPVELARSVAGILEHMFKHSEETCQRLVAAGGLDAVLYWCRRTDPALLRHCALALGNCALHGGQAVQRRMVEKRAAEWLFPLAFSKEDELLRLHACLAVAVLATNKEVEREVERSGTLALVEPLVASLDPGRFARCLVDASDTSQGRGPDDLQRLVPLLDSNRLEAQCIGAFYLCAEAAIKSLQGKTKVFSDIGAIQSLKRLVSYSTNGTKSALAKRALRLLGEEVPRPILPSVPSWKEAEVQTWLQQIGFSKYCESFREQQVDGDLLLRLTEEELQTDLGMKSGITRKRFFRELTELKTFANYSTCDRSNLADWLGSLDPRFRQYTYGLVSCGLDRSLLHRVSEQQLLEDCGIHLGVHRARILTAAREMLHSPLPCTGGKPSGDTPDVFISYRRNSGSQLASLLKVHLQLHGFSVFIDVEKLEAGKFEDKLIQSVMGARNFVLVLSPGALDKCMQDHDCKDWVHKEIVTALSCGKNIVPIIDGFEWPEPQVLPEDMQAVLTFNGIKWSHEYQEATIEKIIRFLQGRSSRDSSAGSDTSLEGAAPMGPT
# [9] = growth inhibition of GSK3B-pretreated HCT116 cells – cell-based, CellTiter-Glo, 0.2 to 20 µM (AID 1117336;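 active means compounds lowering colon cancer cell viability after pretreatment blocking the GSK3B kinase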); settings: HCT116 viability after GSK3B inhibitor, at 20 µM, stronger effect = higher value
# [10] = inhibition of endothelial tube formation, primary screen, imaging, VEGF stimulated, CD31 staining, tube area, NPC library (AID 1117340;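 active means compound that reduces growth-factor-driven endothelial tube area in a mixed cell culture, no cutoff stated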); settings: VEGF-stimulated ADSC/ECFC co-culture, at 10 µM, stronger effect = higher value
# [11] = HCT116 colon cancer cell growth inhibition, primary screen, CellTiter-Glo luminescence, NPC library (AID 1117342;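 active means compounds that lower survival of HCT116 colon cancer cells in the luminescence readout, no numeric limit stated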); settings: at 20 µM (top of the series)
# [12] = CellTiter-Glo luminescent readout of SW480 viability loss, NPC library primary (AID 1117343;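 active means compounds that lower viability of the colon cancer cells in the luminescence readout, with no numeric limit stated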); settings: CellTiter-Glo luminescence; at 20 µM (top of the series) unless noted
# [13] = decreased DLD-1 cellular survival, CellTiter-Glo luminescent readout, NPC compound collection, primary HTS (AID 1117346;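 active means compounds that lower survival of DLD-1 colon cancer cells in the luminescence readout, no cutoff given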); settings: DLD-1 viability, CellTiter-Glo luminescence; at 20 µM (top of the series)
# [14] = stronger effect = lower value, cell number ratio, induced over uninduced
# [15] = measured here: relative caspase fold change +Dox/-Dox
# [16] = measured here: total cells with miR-34 induction, stronger effect = lower value
# [17] = measured here: total cells without miR-34 induction
compound,measurement,setting,value
CNS(=O)(=O)CCc1ccc2[nH]cc(C3CCN(C)CC3)c2c1,nuclear beta-catenin stimulation,[1]; at 10 µM,0.7% (inactive)
same,nuclear beta-catenin stimulation,"[1]; stimulation, at 2 µM",0.4%
same,insulin secretion stimulation,[2],0.5% (inactive)
same,GLP1 secretion stimulation,[3],-4.5% (inactive)
same,fold change,[4]; [14],1.03 (inactive) and 0.889 (inactive)
same,fold change,[4]; [15],0.856 and 0.863
same,cell count,[4]; [16],10300 and 7800
same,cell count,[4]; [17],9960 and 8780
same,z-score,"[5]; MELAS cybrid survival, CellTiter-Glo 48 h, stronger effect = higher value",-0.419 (inactive)
same,z-score,"[5]; Rieske KO mouse fibroblast survival, CellTiter-Glo 72 h",0.51
same,z-score,[6],-0.035 (inactive)
Cc1c(C)c2c(c(C)c1O)CC[C@@](C)(CCC[C@H](C)CCC[C@H](C)CCCC(C)C)O2,nuclear beta-catenin stimulation,[1]; at 10 µM,0.1% (inactive)
same,nuclear beta-catenin stimulation,"[1]; stimulation, at 2 µM",0.4%
same,insulin secretion stimulation,[2],1% (inactive)
same,GLP1 secretion stimulation,[3],4.7% (inactive)
same,inhibition,[7],-20.7% (inactive)
same,fold change,[4]; [14],0.864 (inactive)
same,fold change,[4]; [15],1.16
same,cell count,[4]; [16],7550
same,cell count,[4]; [17],8740
same,remaining NAD,[8],10 nM (inactive)
Cc1cc(OI)c(C(C)C)cc1-c1cc(C(C)C)c(OI)cc1C,nuclear beta-catenin stimulation,[1]; at 10 µM,0% (inactive)
same,nuclear beta-catenin stimulation,"[1]; stimulation, at 2 µM",5.1%
same,viability decrease,[9],13.9% (inactive)
same,tube area decrease,[10],4.7% (inactive)
same,inhibition of viability,[11],-41.6% (inactive)
same,viability decrease (inhibition),[12],10.4% (inactive)
same,viability decrease (inhibition),[13],18.8% (inactive)
C[C@H](O)CN(C)C,nuclear beta-catenin stimulation,[1]; at 10 µM,-0.1% (inactive)
same,nuclear beta-catenin stimulation,"[1]; stimulation, at 2 µM",1.5%
same,insulin secretion stimulation,[2],0.35% (inactive)
same,GLP1 secretion stimulation,[3],-2.5% (inactive)
CCCCC[C@@H](O)CC[C@H]1[C@@H]2Cc3cccc(OCC(=O)O)c3C[C@@H]2C[C@@H]1O,nuclear beta-catenin stimulation,[1]; at 10 µM,-0.3% (inactive)
same,nuclear beta-catenin stimulation,"[1]; stimulation, at 2 µM",0.2%
same,insulin secretion stimulation,[2],-0.45% (inactive)
same,GLP1 secretion stimulation,[3],8.8% (inactive)
